# Measurements from PubChem BioAssay (Tox21).
# Values joined by “and” are separate entries in the source; they are usually repeats but may differ in a detail not shown here. Equal values may be shown once. Records with an inconclusive call do not appear. Where a call stands in place of a potency, no number is given. Some structures have more than one record in an assay (separate samples or runs), and their calls can disagree. Active and inactive are the calls of the source. The call rests on the fitted dose curve; in most records, active means well fitted cell-killing curve with a large enough effect in the repeat runs; inconclusive means weak or mixed curves, or effect the other way; inactive means no such curve, though single readings can be large or run the other way.
# Assay: qHTS assay to identify small molecule antagonists of the thyroid receptor (TR) signaling pathway - cell viability counter screen (AID 743064); further: nearly all actives have a fitted effect of over 50% in size
# Conditions: GH3.TRE-Luc viability, CellTiter-Fluor, 24 h; series mostly up to 70.3 µM
# From the text: National Center for Advancing Translational Sciences [NCATS]
# NIH Chemical Genomics Center [NCGC]
# U.S. Environmental Protection Agency [EPA]
# National Institutes of Environmental Health Sciences [NIEHS]
# National Toxicology Program [NTP]
# U.S. Food and Drug Administration [FDA]
# Thyroid receptor (TR), a nuclear hormone receptor, plays an important role in development, proliferation, differentiation, metabolism, brain function, and cardiovascular system. […] To profile the Tox21 10K compound library in TR signaling, a cell-based GH3-TRE-Luc assay (GH3.TRE-Luc cell line, developed by the laboratory of Dr. Albertinka J. Murk, Wageningen University) was used to measure the inhibition of TR. GH3 (rat pituitary tumor) cells stably expressing a TR activity sensor consisting of two TR response elements and a luciferase reporter gene. The cytotoxicity of the Tox21 compound library against the GH3.TRE-Luc cell line was tested in parallel by measuring the cell viability using CellTiter-Fluor assay (Promega, Madison, WI) in the same wells.
# Tox21 Assay Protocol Summary:
# GH3.TRE-Luc cells were dispensed at 1500 cells/4 uL/well into 1536-well white solid bottom plates using a Multidrop Combi dispenser (Thermo Fisher Scientific Inc., Waltham, MA). After the assay plates were incubated at 37 C for 4 hours, 23 nL of library compound or DMSO controls was transferred to the assay plates by a pintool station (Kalypsys, San Diego, CA), followed by addition of 1 ul of T3 (1 nM, final concentration in the wells) to stimulate TR transactivation. The assay plates were incubated at 37 C for 23.5 h, and then 1 uL of CellTiter-Fluor reagent (Promega, Madision, WI) of measuring cytotoxicity was added to each well using a Bioraptr Flying Reagent Dispenser (FRD) workstation (Beckman Coulter, Indianapolis, IN, USA). The plates were incubated at 37C and 5% CO2 for additional 30 min, and fluorescence intensity was measured by a ViewLux plate reader (PerkinElmer, Shelton, CT).
# Potency means the concentration at half of the fitted maximal effect.
row,SMILES,Potency
1,O=C(O)c1[nH]n(-c2ccc(S(=O)(=O)O)cc2)c(=O)c1N=Nc1ccc(S(=O)(=O)O)cc1,54.6 µM (active) and 50.9 µM (active)
2,CC(=O)NS(=O)(=O)c1ccc(N)cc1,inactive
3,C[C@]12C=CC(=O)C=C1CC[C@@H]1[C@@H]2[C@@H](O)C[C@@]2(C)[C@H]1CC[C@]2(O)C(=O)CO,inactive
4,Nc1ccc(O)c(C(=O)O)c1,inactive
5,CCCN(CCC)S(=O)(=O)c1ccc(C(=O)O)cc1,inactive
6,CCCNC(=O)NS(=O)(=O)c1ccc(Cl)cc1,inactive
7,Cc1noc(NS(=O)(=O)c2ccc(N)cc2)c1C,inactive
8,COc1ccc2[nH]cc(CCNC(C)=O)c2c1,inactive
9,CCC1(c2ccccc2)C(=O)NCNC1=O,inactive
10,Cc1ccc(C)c(OCCCC(C)(C)C(=O)O)c1,inactive
11,CCCCCCCCCCCCCCCC(=O)O,inactive
12,CC(C)[C@@H]1CC[C@@H](C)C[C@H]1O,inactive
13,O=C(O)CCC(=O)O,inactive
14,O=S(=O)(O)c1ccc2cc(O)ccc2c1,inactive
15,Nc1ccn([C@H]2CC[C@@H](CO)O2)c(=O)n1,inactive
16,NC(N)=O,inactive
17,CCCCC1C(=O)N(c2ccccc2)N(c2ccccc2)C1=O,inactive
18,CCCC(CCC)C(=O)O,inactive
19,NC(=O)c1cnccn1,inactive
20,O=C(c1ccccc1)c1ccccc1,inactive

row,SMILES,Potency
1,NNC(=O)c1ccncc1,inactive
2,Cc1cc(=O)[nH]c(=S)[nH]1,inactive
3,CNC[C@H](O)c1cccc(O)c1,inactive
4,CC(=O)Nc1nnc(S(N)(=O)=O)s1,inactive
5,c1ccc2[nH]ccc2c1,inactive
6,NC(N)=NC(=O)c1nc(Cl)c(N)nc1N,inactive
7,O=C(C1CCCCC1)N1CC(=O)N2CCc3ccccc3C2C1 (stereo not given),inactive
8,O=c1ccc2ccccc2o1,inactive
9,CC(O)C(=O)O (stereo not given),inactive
10,Cc1ccc(S(=O)(=O)NC(=O)NN2CCCCCC2)cc1,inactive
11,CC(C)(Oc1ccc(C2CC2(Cl)Cl)cc1)C(=O)O (stereo not given),inactive
12,O=NO,inactive
13,O=C(O)c1cccnc1,inactive
14,OCCc1ccccc1,inactive
15,O=C(O)CS,inactive and 61.6 µM (active)
16,Nc1ccc(S(=O)(=O)Nc2nccs2)cc1,inactive
17,NC(=O)c1ccccc1O,inactive
18,Cc1ccc(O)cc1,inactive
19,CCOc1ccc(NC(=O)CC(C)O)cc1 (stereo not given),inactive
20,O=S(=O)(O)NC1CCCCC1,inactive
